Source: PubChem BioAssay (NCI)
The panel holds about 83,000 compounds, 20% with a hit somewhere; the sample as a whole holds those more often.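 Assay: single dose, 48 h. Readout: percent growth (0 = no net growth; negative = cell death). Active: <10.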 The source made the active and inactive calls.

Experiments:
Test in all cases: NCI-60 one-dose screen, 48 h (100 = growth as untreated, 0 = no growth, -100 = all killed)
Conditions in all cases: 10 µM unless noted
[1] = tested on: HCT-15 colon
[2] = tested on: HT29 colon
[3] = tested on: SNB-75 CNS
[4] = tested on: SNB-19 CNS
[5] = tested on: U251 CNS
[6] = tested on: PC-3 prostate
[7] = tested on: SK-MEL-5 melanoma
[8] = tested on: UACC-62 melanoma
[9] = tested on: LOX IMVI melanoma
[10] = tested on: SK-MEL-28 melanoma
[11] = tested on: SK-MEL-2 melanoma
[12] = tested on: SN12C renal
[13] = tested on: UO-31 renal
[14] = tested on: TK-10 renal
[15] = tested on: ACHN renal
[16] = tested on: CAKI-1 renal
[17] = tested on: A498 renal
[18] = tested on: CCRF-CEM leukemia
[19] = tested on: MOLT-4 leukemia

Measured: growth

COc1cc(CCn2nnc3c(Nc4ccc(N5CCOCC5)cc4)ncnc32)cc(OC)c1
inactive: [1] 93.6% | [2] 99.3% | [3] 94.2% | [4] 93.3% | [5] 95.6% | [6] 72.1% | [7] 93.6% | [8] 91.5% | [9] 97.5% | [10] 97% | [11] 115% | [12] 103% | [13] 86.9% | [14] 123% | [15] 97.4% | [16] 93.9% | [17] 80.4% | [18] 84.5% | [19] 76.4%

COc1ccc(C2=NN(c3ccc(S(N)(=O)=O)cc3)C(c3cn(-c4ccccc4)nc3-c3ccc(Cl)cc3)C2)cc1 (configuration not stated)
inactive: [1] 80.8% | [2] 82.6% | [3] 89.9% | [4] 92.5% | [5] 84.1% | [6] 66.7% | [7] 99.9% | [8] 88.5% | [9] 87.3% | [10] 103% | [11] 94.7% | [12] 96.7% | [13] 60.5% | [14] 90.6% | [15] 95.4% | [16] 90.9% | [17] 76.4% | [18] 73.3% | [19] 69.2%

CC1Cc2c(N(C)C)ncnc2N(C)c2ccc(O)cc21 (configuration not stated)
inactive: [1] 50.5% | [2] 97.8% | [3] 72.9% | [4] 83.1% | [5] 78.9% | [6] 72.9% | [7] 82.9% | [8] 81.2% | [9] 86.2% | [10] 98.6% | [11] 89.6% | [12] 99% | [13] 80.2% | [14] 95.9% | [15] 101% | [16] 70.7% | [17] 76.7% | [18] 85.3% | [19] 75.6%

COc1cc(NC(=O)CCl)ccc(=O)c1
inactive: [1] 28.6% | [2] 70.1% | [3] 72% | [4] 93% | [5] 31.9% | [6] 74.6% | [7] 75% | [8] 57.2% | [9] 49.1% | [10] 85.4% | [11] 74.3% | [12] 71.7% | [13] 64.3% | [14] 35.4% | [15] 74.7% | [16] 31% | [17] 85.7% | [18] 39.7% | [19] 50.1%

COc1cc(CNC(=O)CSc2nc3ccccc3c(=O)n2Cc2cc(OC)c(OC)c(OC)c2)cc(OC)c1OC
inactive: [1] 97.4% | [2] 108% | [3] 89.2% | [4] 92.5% | [5] 98% | [6] 97.4% | [7] 93.7% | [8] 86.8% | [9] 99.9% | [10] 102% | [11] 95.9% | [12] 96.6% | [13] 72.5% | [14] 99.7% | [15] 98.1% | [16] 98.5% | [17] 88.4% | [18] 96.2% | [19] 92.7%

CC(=O)Nc1ccc2c(c1)/C(=C\C=C/c1ccc([N+](C)(C)C)cc1)c1ccccc1-2
inactive: [1] 89.1% | [2] 59.2% | [4] 36.6% | [5] 26% | [6] 68.4% | [7] 36.1% | [8] 100% | [9] 80.1% | [10] 66.3% | [11] 80.9% | [12] 16.6% | [13] 64.5% | [14] 103% | [15] 73.2% | [16] 65.8% | [17] 86% | [18] 67.3% | [19] 63.6%
active: [3] -1.84%

Cc1cc(Nc2nc(C(=O)Nc3ccccc3)nc3ccccc23)n[nH]1
inactive: [1] 29.5% | [2] 84.7% | [4] 97.3% | [5] 72.5% | [6] 51.2% | [7] 59.2% | [8] 59.9% | [9] 54% | [10] 69.5% | [11] 45.3% | [12] 63% | [13] 37.3% | [14] 58.8% | [15] 39.9% | [16] 24% | [18] 38.1% | [19] 55.4%
active: [3] -0.848% | [17] -1.3%

Cc1oc2ncnc(Nc3ccccc3)c2c1C(=O)NCCO
inactive: [1] 98.1% | [2] 106% | [3] 90.7% | [4] 93.9% | [5] 102% | [6] 107% | [7] 97.5% | [8] 86.2% | [9] 95.4% | [10] 98.9% | [11] 113% | [12] 93.2% | [13] 87.7% | [14] 122% | [15] 91.8% | [16] 90.8% | [17] 78.2% | [18] 97.4%
active: [19] -0.282%
